# Data reported in PubChem BioAssay AID1259423 (Fisher Drug Discovery Resource Center, 2018).
# Hit rate of the full screen: of about 270,000 compounds, about 410 (0.15%) were called active. This is one part of a sample in which actives are shown more often than they occur. No stated cut-off is given here; in the data, active means activation above about 40%; inactive means the rest, inconclusive results apart.
# System: Aedes aegypti neuropeptide Y-like receptor 7 (NPYLR7)
# Assay: agonists of mosquito NPYLR7 receptor, primary screen, cell-based, Aedes aegypti, calcium fluorescence, mosquito biting behavior (AID 1259423);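 further: 0% = vehicle and 100% = reference agonist at the receptor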
# Details: HEK293T NPYLR7/Galpha15, GCaMP6s calcium fluorescence, at 10 µM, stronger effect = higher value
# [1] = measured here: Max-Min RFU normalised activation
SMILES,activation,activation [1]
CCCCN(C)C(=O)c1nn(Cc2ccc(S(=O)(=O)N(C)c3ccccc3)cc2)c2ccccc12,11.3% (inactive),10%
CNC(C)c1nc2ccccc2c(=O)n1-c1ccc(Br)cc1 (stereo not drawn),0.997% (inactive),9.08%
CC(C)CN(Cc1cc(NC(=O)c2cccc(F)c2)ccc1N(C)C1CCN(C)CC1)C(=O)c1ccccc1Cl,1.98% (inactive),1.76%
N#[N+]c1c[nH]c2ccccc2c1=O,-8.5% (inactive),-5.61%
